Activity calls are given as the source filed them. Rule for the calls: active = hit-call score of the fitted dose curve at least 0.9, where 1 is the maximum; inactive = score below 0.9.
Legend:
[1] = read-out: Tumor necrosis factor (Homo sapiens) (UniProt P01375); test: BSK_LPS_TNFa: BioMAP Diversity Plus: LPS Assay for Tumour Necrosis Factor alpha (TNFa) Biomarker Activity (AID 2283085); details: primary human HUVEC with PBMC; actives raise or lower the signal
Method in brief: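 Human umbilical vein endothelial cells co-cultured with PBMC and stimulated with LPS. TNFa was measured by ELISA 24 h after chemical dosing, fitted bidirectionally relative to DMSO.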

[2] = read-out: Vascular cell adhesion molecule 1 (VCAM1), VCAM1 (gene 7412); test: BSK_LPS_VCAM1: BioMAP Diversity Plus: LPS Assay for Vascular cell adhesion molecule 1 (VCAM1) Biomarker Activity (AID 2283086); details: primary human HUVEC with PBMC; actives raise or lower the signal
Method in brief: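 Human umbilical vein endothelial cells co-cultured with PBMC and stimulated with LPS; VCAM-1 measured by ELISA 24 h after dosing. Bidirectional curve fitting against DMSO baseline; cytotoxicity tracked in parallel by SRB total-protein staining.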

CD38, CD38 (gene 952) = test: BSK_SAg_CD38: BioMAP Diversity Plus: SAg Assay for CD38 Biomarker Activity (AID 2283087); details: primary human HUVEC with PBMC; actives raise or lower the signal
Method in brief: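 Human HUVEC plus PBMC co-culture stimulated with superantigen; CD38 measured by ELISA 24 h after chemical dosing. Fluorescence read-out, bidirectional fit against DMSO; cytotoxicity tracked in parallel by SRB and Alamar Blue.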

CD40, CD40 (gene 958) = test: BSK_SAg_CD40: BioMAP Diversity Plus: SAg Assay for CD40 Biomarker Activity (AID 2283088); details: primary human HUVEC with PBMC; actives raise or lower the signal
Method in brief: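 HUVEC/PBMC co-culture, 24 h post-dose; CD40 by ELISA, fluorescence intensity; bidirectional fit vs DMSO negative control.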

CD69, CD69 (gene 969) = test: BSK_SAg_CD69: BioMAP Diversity Plus: SAg Assay for CD69 Biomarker Activity (AID 2283089); details: primary human HUVEC with PBMC; actives raise or lower the signal;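 for AC50: cell surface CD69 protein quantified by ELISA with fluorescence detection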
Method in brief: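 Endothelial/PBMC co-culture; chemical added; 24 h incubation; CD69 ELISA with fluorescence detection; bidirectional fit vs DMSO.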

[3] = read-out: Monocyte Chemoattractant Protein-1 (MCP1), CCL2 (gene 6347); test: BSK_SAg_MCP1: BioMAP Diversity Plus: SAg Assay for Monocyte Chemoattractant Protein-1 (MCP1) Biomarker Activity (AID 2283090); details: primary human HUVEC with PBMC; actives raise or lower the signal
Method in brief: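 MCP-1 levels in the endothelial–PBMC SAg co-culture were quantified by ELISA at 24 h post-dosing; both increases and decreases versus DMSO scored. Cytotoxicity monitored by SRB total protein in parallel cultures.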

[4] = read-out: E-selectin (Homo sapiens) (UniProt P16581); test: BSK_SAg_Eselectin: BioMAP Diversity Plus: SAg Assay for Eselectin Biomarker Activity (AID 2283091); details: primary human HUVEC with PBMC; actives raise or lower the signal
Method in brief: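 E-selectin ELISA readout at 24 h post-dosing in human umbilical vein endothelial cell/PBMC co-culture; gain or loss of signal fitted relative to DMSO baseline.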

[5] = read-out: Monokine induced gamma interferon (MIG), CXCL9 (gene 4283); test: BSK_SAg_MIG: BioMAP Diversity Plus: SAg Assay for Monokine induced gamma interferon (MIG) Biomarker Activity (AID 2283092); details: primary human HUVEC with PBMC; actives raise or lower the signal
Method in brief: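 Measures CXCL9 protein by ELISA in a human vascular primary-cell co-culture (umbilical vein endothelium with PBMC) 24 h after chemical addition. Activity is scored up or down from the DMSO control.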

[6] = BSK_SAg_PBMCCytotoxicity: PBMC Cytotoxicity Assessment in the BioMAP Diversity Plus: SAg Assay (AID 2283093); details: primary human HUVEC with PBMC;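 note: PBMC viability measured as Alamar Blue reduction fluorescence at 546/580 nm; fitted both ways against DMSO so a hit may be loss or gain of signal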;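 for AC50: PBMC superantigen activated with SEB plus TSST-1 one hour after compound addition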
Method in brief: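 Compound added to 75,000 PBMC/well for 1 h; SEB and TSST-1 then added at 20 ng/mL final each; 90 h incubation; Alamar Blue 6 h; read 546/580 nm ex/em. Activity fitted bidirectionally relative to DMSO baseline.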

[7] = read-out: Interleukin-8 (IL8), CXCL8 (gene 3576); test: BSK_SAg_IL8: BioMAP Diversity Plus: SAg Assay for Interleukin-8 (IL8) Biomarker Activity (AID 2283094); details: primary human HUVEC with PBMC; actives raise or lower the signal
Method in brief: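 Human umbilical vein endothelial cells co-cultured with PBMC, stimulated with superantigen; IL-8 measured by ELISA 24 h after chemical dosing. Bidirectional fitting versus DMSO; SRB staining in parallel cultures tracks cytotoxicity.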

Measured: AC50

Tumor necrosis factor (Homo sapiens), sequence (P01375 whole entry, looked up): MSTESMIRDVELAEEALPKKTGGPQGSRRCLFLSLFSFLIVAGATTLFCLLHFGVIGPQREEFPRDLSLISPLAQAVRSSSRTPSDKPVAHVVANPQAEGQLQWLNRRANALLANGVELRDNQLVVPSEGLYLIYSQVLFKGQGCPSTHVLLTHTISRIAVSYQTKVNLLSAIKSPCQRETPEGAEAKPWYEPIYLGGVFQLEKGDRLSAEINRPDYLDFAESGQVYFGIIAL
E-selectin (Homo sapiens), sequence (P16581 whole entry, looked up): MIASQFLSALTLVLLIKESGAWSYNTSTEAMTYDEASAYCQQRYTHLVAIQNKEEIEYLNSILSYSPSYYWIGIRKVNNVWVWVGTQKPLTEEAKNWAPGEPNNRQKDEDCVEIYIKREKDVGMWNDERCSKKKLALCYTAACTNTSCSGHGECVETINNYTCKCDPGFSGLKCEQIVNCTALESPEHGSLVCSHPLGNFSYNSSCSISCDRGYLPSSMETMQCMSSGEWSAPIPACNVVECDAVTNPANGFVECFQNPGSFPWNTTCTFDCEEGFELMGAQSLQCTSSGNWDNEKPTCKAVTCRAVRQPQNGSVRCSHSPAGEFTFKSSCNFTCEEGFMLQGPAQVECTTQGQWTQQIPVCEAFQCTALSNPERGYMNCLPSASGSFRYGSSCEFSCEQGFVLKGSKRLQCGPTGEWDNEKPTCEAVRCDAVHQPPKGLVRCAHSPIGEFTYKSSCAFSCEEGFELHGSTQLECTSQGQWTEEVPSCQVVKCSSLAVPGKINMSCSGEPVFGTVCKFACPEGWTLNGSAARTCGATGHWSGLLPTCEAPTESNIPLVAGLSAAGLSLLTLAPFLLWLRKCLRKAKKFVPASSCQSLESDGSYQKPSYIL

BrCCBr
inactive: all assays above

O=[N+]([O-])c1ccc2c3c(cccc13)CC2
active: CD38, CD38 (gene 952) 20 µM
not listed: [5]
inactive: all other assays above

CCOP(=S)(OCC)SCSP(=S)(OCC)OCC
active: [4] 15.2 µM
not listed: [5]
inactive: all other assays above

O=C1C2(Cl)C3(Cl)C4(Cl)C(Cl)(Cl)C5(Cl)C3(Cl)C1(Cl)C5(Cl)C24Cl (configuration not stated)
active: [1] 11.6 µM | [2] 9.63 µM | CD38, CD38 (gene 952) 7.7 µM | CD40, CD40 (gene 958) 8.7 µM | CD69, CD69 (gene 969) 8.18 µM | [3] 11.2 µM | [4] 19.3 µM | [6] 5.7 µM | [7] 26.2 µM

CCC(C)(C)c1ccc(O)c(C(C)(C)CC)c1
active: [1] 13.1 µM | [2] 25 µM | CD38, CD38 (gene 952) 14.9 µM | CD40, CD40 (gene 958) 13 µM | CD69, CD69 (gene 969) 13.7 µM | [4] 9.83 µM | [6] 9.42 µM | [7] 9.58 µM

CCOC(=O)/C=C(C)/C=C/C[C@@H](C)CCCC(C)C
active: [1] 33.2 µM | [2] 25.7 µM | CD38, CD38 (gene 952) 30.7 µM | CD40, CD40 (gene 958) 25.8 µM | CD69, CD69 (gene 969) 20 µM | [3] 29 µM | [4] 22.4 µM | [6] 26.4 µM | [7] 20 µM

Nc1ncc([N+](=O)[O-])s1
not listed: [5]
inactive: all other assays above

C=C(C)C(=O)[O][Sn]([CH2]CCC)([CH2]CCC)[CH2]CCC
active: [1] 0.34 µM | [2] 0.148 µM | CD38, CD38 (gene 952) 0.248 µM | CD40, CD40 (gene 958) 0.148 µM | CD69, CD69 (gene 969) 0.148 µM | [3] 0.352 µM | [4] 0.147 µM | [6] 0.236 µM | [7] 0.31 µM

COP(=S)(OC)Oc1ccc(Sc2ccc(OP(=S)(OC)OC)cc2)cc1
active: CD38, CD38 (gene 952) 14.5 µM | CD40, CD40 (gene 958) 14.8 µM | CD69, CD69 (gene 969) 13.6 µM | [3] 26.9 µM | [4] 30.4 µM | [7] 9.59 µM
inactive: [1] | [2] | [6]

CCOP(=S)(OCC)SCCS(=O)(=O)CC
not listed: [5]
inactive: all other assays above

CCC(=O)C(CC(C)N(C)C)(c1ccccc1)c1ccccc1 (configuration not stated)
not listed: [5]
inactive: all other assays above

CCN1CCC2(CC1)COc1cc3c(cc12)N(C(=O)c1ccc(-c2ccc(-c4nnc(C)o4)cc2C)cc1)CC3
active: [1] 14.3 µM | [2] 22.6 µM | CD38, CD38 (gene 952) 12.8 µM | CD40, CD40 (gene 958) 18.7 µM | CD69, CD69 (gene 969) 12 µM | [3] 12.6 µM | [4] 13.3 µM | [6] 12.6 µM | [7] 12.3 µM

Cc1ccccc1N
not listed: [5]
inactive: all other assays above

CC12CC1(C)C(=O)N(c1cc(Cl)cc(Cl)c1)C2=O (configuration not stated)
not listed: [5]
inactive: all other assays above

ClC(Cl)=C(Cl)C(Cl)=C(Cl)Cl
active: [1] 30.9 µM | [2] 31.4 µM | [6] 33.1 µM
not listed: [5]
inactive: all other assays above

O=c1[nH]c(=O)[nH]c(=O)[nH]1
active: [7] 32.6 µM
not listed: [5]
inactive: all other assays above

O=C(OC1CCCCC1)c1ccccc1C(=O)OC1CCCCC1
active: [1] 26.5 µM | [2] 20.9 µM | CD38, CD38 (gene 952) 33.3 µM | CD40, CD40 (gene 958) 20.9 µM | CD69, CD69 (gene 969) 26.2 µM | [3] 27.8 µM | [4] 29.8 µM | [6] 20.9 µM | [7] 20.9 µM

Oc1ccc(-c2ccccc2)cc1
not listed: [5]
inactive: all other assays above

From PubChem BioAssay (EPA / NIEHS)
